Consider 14 compounds from PubChem BioAssay (NCI).

SMILES strings stand for the structures. About 83,000 compounds went through this panel and 20% of them were active in at least one assay; those are over-represented in the sample as a whole.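 Cell lines were cultured in 96-well plates, exposed to a single compound concentration, and assessed for percent growth 48 hours later.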 A number with no mark means an inactive call. The source made the active and inactive calls. The calls were made as follows: active = growth percent below 10; inactive = the rest.

Among the test systems are HCT-15 colon; HT29 colon; SNB-75 CNS; SNB-19 CNS; U251 CNS; PC-3 prostate; SK-MEL-5 melanoma; UACC-62 melanoma; LOX IMVI melanoma; SK-MEL-28 melanoma.
What all share (test): NCI-60 one-dose screen, 48 h (100 = growth as untreated, 0 = no growth, -100 = all killed)
Holding throughout (conditions): 10 µM unless noted

With `c1ccc(-c2ccc(-c3ccccc3)[nH]2)cc1`, the growth with HCT-15 colon is 94.8%; in the assay on HT29 colon it was 101%; with SNB-75 CNS, 87.9%; in the assay on SNB-19 CNS, 104%; in the assay on U251 CNS it was 105%; in the assay with PC-3 prostate it was 99.8%. Also, the growth is 99% in the assay with SK-MEL-5 melanoma, 87.2% with UACC-62 melanoma, 103% in the assay on LOX IMVI melanoma and 107% with SK-MEL-28 melanoma.

Turning to `O=C1CCCN1C1CCN2CCCc3cccc1c32` (stereo not given), the growth in the assay on HCT-15 colon is 102%; in the assay with HT29 colon it was 94.4%; with SNB-75 CNS, 105%; in the assay on SNB-19 CNS, 100%; in the assay on U251 CNS, 103%; with PC-3 prostate, 91.3%. Further, the growth in the assay with SK-MEL-5 melanoma is 110%; in the assay with UACC-62 melanoma, 93.6%; with LOX IMVI melanoma it was 101%; in the assay on SK-MEL-28 melanoma, 115%.

Turning to `C#C[C@]1(O)CC[C@H]2[C@@H]3CC=C4c5sc(-c6cccc(Br)c6)nc5CC[C@]4(C)[C@H]3CC[C@@]21C`, the growth was 61.7% with HCT-15 colon; 83.1% with HT29 colon; 59% in the assay on SNB-75 CNS; 84.6% in the assay on SNB-19 CNS; 70.9% in the assay on U251 CNS; 57.2% in the assay on PC-3 prostate. Moreover, the growth is 99.9% in the assay on SK-MEL-5 melanoma, 89.9% in the assay with UACC-62 melanoma, 71.6% in the assay with LOX IMVI melanoma and 54.7% in the assay on SK-MEL-28 melanoma.

For the compound `C=CCOC(=O)C1=C(C)NC2=C(C(=O)CC(C)(C)C2)C1c1ccc(OC)cc1` (stereo not given), the growth in the assay on HCT-15 colon is 105%; in the assay with HT29 colon it was 102%; in the assay with SNB-75 CNS, 81.2%; with SNB-19 CNS, 92.2%; in the assay on U251 CNS it was 103%; in the assay with PC-3 prostate, 88.3%. The growth with SK-MEL-5 melanoma is 108%; with UACC-62 melanoma it was 81.1%; in the assay on LOX IMVI melanoma it was 102%; in the assay on SK-MEL-28 melanoma, 104%.

As for `O=C(CCl)N1c2ccccc2Oc2ccc3ccccc3c21`, the growth was -81.1% (active) in the assay on HCT-15 colon; -49.8% (active) in the assay on HT29 colon; 22.1% in the assay with SNB-75 CNS; 24.5% in the assay on SNB-19 CNS; -64.3% (active) in the assay on U251 CNS; 6.63% (active) in the assay on PC-3 prostate. For the same compound, the growth was 3.7% (active) in the assay on SK-MEL-5 melanoma, -0.259% (active) in the assay on UACC-62 melanoma, -81.1% (active) with LOX IMVI melanoma and 53.8% in the assay with SK-MEL-28 melanoma.

In the case of `COc1cc(OC)cc(-c2ccc(-c3ccc(C(=N)N)s3)s2)c1`, the growth in the assay on HCT-15 colon was -77.4% (active); in the assay with HT29 colon, -87.4% (active); in the assay with SNB-75 CNS, -91.5% (active); in the assay with SNB-19 CNS, -82.9% (active); in the assay with U251 CNS, -90.1% (active); in the assay with PC-3 prostate, -83.9% (active). Also, the growth is -97.4% (active) with SK-MEL-5 melanoma, -90.5% (active) with UACC-62 melanoma, -71.6% (active) with LOX IMVI melanoma and -85.3% (active) in the assay with SK-MEL-28 melanoma.

Turning to `COc1ccccc1/C=N\Nc1ccc([N+](=O)[O-])cn1`, the growth was 102% in the assay on HCT-15 colon; 107% in the assay on HT29 colon; 110% with SNB-75 CNS; 103% in the assay with SNB-19 CNS; 101% in the assay on U251 CNS; 98.8% with PC-3 prostate. Besides, the growth in the assay on SK-MEL-5 melanoma was 102%; with UACC-62 melanoma, 100%; in the assay with LOX IMVI melanoma, 98.5%; with SK-MEL-28 melanoma it was 120%.

For the compound `Nc1nc(N)c2cc(NCc3ccc(Cl)c(Cl)c3)ccc2n1`, the growth in the assay on HCT-15 colon is -80% (active); with HT29 colon it was -76.3% (active); with SNB-75 CNS it was -97.1% (active); in the assay with SNB-19 CNS, -85.6% (active); in the assay with U251 CNS, -94.5% (active); in the assay with PC-3 prostate, -88.7% (active). Also, the growth in the assay on SK-MEL-5 melanoma was -97.5% (active); in the assay on UACC-62 melanoma, -84% (active); in the assay on LOX IMVI melanoma, -80.4% (active); with SK-MEL-28 melanoma, -94.1% (active).

With `O=C(CC(=O)C(F)(F)C(F)(F)C(F)(F)F)c1cc2ccccc2o1`, the growth in the assay on HCT-15 colon was 108%; in the assay on HT29 colon, 103%; with SNB-75 CNS, 92.2%; with SNB-19 CNS, 107%; in the assay on U251 CNS, 97.5%; in the assay with PC-3 prostate it was 91.1%. For the same compound, the growth in the assay on SK-MEL-5 melanoma is 106%; with UACC-62 melanoma, 104%; in the assay with LOX IMVI melanoma it was 92.4%; with SK-MEL-28 melanoma it was 105%.

For the compound `Clc1nnc2c3ccccc3ccn12`, the growth in the assay on HCT-15 colon was 99.9%; with HT29 colon it was 113%; in the assay on SNB-75 CNS it was 82.2%; with SNB-19 CNS, 110%; in the assay on U251 CNS, 102%; in the assay on PC-3 prostate, 93%. Further, the growth was 97.7% with SK-MEL-5 melanoma, 102% in the assay on UACC-62 melanoma, 109% in the assay on LOX IMVI melanoma and 119% in the assay on SK-MEL-28 melanoma.

For the compound `Cn1c(=O)c2c(nc(N/N=C/c3ccccc3Cl)n2C)n(C)c1=O`, the growth in the assay on HCT-15 colon is 105%; with HT29 colon, 93.6%; with SNB-75 CNS, 93.6%; in the assay on SNB-19 CNS, 108%; with U251 CNS it was 101%; with PC-3 prostate it was 99.3%. The growth in the assay with SK-MEL-5 melanoma was 109%; in the assay on UACC-62 melanoma, 104%; with LOX IMVI melanoma, 98.2%; in the assay on SK-MEL-28 melanoma, 122%.

`COc1cc(C2C(C#N)=C(N)Oc3cc4c(cc32)OCO4)cc2c1OCO2` (stereo not given): the growth in the assay on HCT-15 colon is 21.5%; with HT29 colon, 9.21% (active); in the assay on SNB-75 CNS it was -9.64% (active); with SNB-19 CNS, 45.7%; with U251 CNS, 28.4%; with PC-3 prostate it was 27.9%. Further, the growth is 19.8% in the assay on SK-MEL-5 melanoma, 30.7% in the assay with UACC-62 melanoma, 38.3% with LOX IMVI melanoma and 41.7% in the assay on SK-MEL-28 melanoma.

For the compound `O=c1c2cc(Cl)ccc2oc2ccc(OCCCCCN3CCCCCC3)cc12`, the growth was 30% with HCT-15 colon; 5.64% (active) in the assay on HT29 colon; 92.3% in the assay with SNB-75 CNS; 91.5% in the assay on SNB-19 CNS; 69.2% with U251 CNS; 83.2% with PC-3 prostate. For the same compound, the growth is 62.9% with SK-MEL-5 melanoma, 85.4% with UACC-62 melanoma, 73.2% in the assay on LOX IMVI melanoma and 107% in the assay with SK-MEL-28 melanoma.

With `Cc1ccc([C@H]2c3[nH]c4ccccc4c3C[C@H]3C(=O)N(CCCCCCC(=O)NO)CC(=O)N23)cc1`, the growth with HCT-15 colon is 102%; in the assay with HT29 colon, 37.2%; in the assay on SNB-75 CNS, -7.38% (active); with SNB-19 CNS, 52.5%; in the assay with U251 CNS, 50.7%; in the assay on PC-3 prostate it was 44.3%. For the same compound, the growth in the assay on SK-MEL-5 melanoma is 37.4%; with UACC-62 melanoma, 24.1%; with LOX IMVI melanoma, -37.2% (active); in the assay on SK-MEL-28 melanoma, 37.5%.
